Source: PubChem BioAssay (NCATS)
Inconclusive results are not listed. Active and inactive are the calls of the source. Calls come from the whole dose curve; as a rule, active = well fitted inhibition curve with a large enough effect; inconclusive = small, poorly fitted or top-dose-only effect; inactive = flat fitted curve, though single readings scatter.

Key:
[1] = qHTS profiling for inhibitors of Plasmodium falciparum proliferation (AID 504749);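 note: 0% = DMSO vehicle and full inhibition = artemisinin control; nearly all actives have a fitted effect of over 60% in size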; conditions: P. falciparum in erythrocytes, SYBR Green DNA, 72 h, at 28.7 µM (top of the series)
Outline: (§1)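 Parasite proliferation within erythrocytes, 72 h exposure. Endpoint: SYBR Green I fluorescence after overnight lysis at room temperature. Controls: 0.29 uM artemisinin, DMSO.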

3D7 = assay: as above; conditions: P. falciparum in erythrocytes, SYBR Green DNA, 72 h; series mostly up to 28.7 µM
Outline: as §1

7G8 = assay: as above; conditions: P. falciparum in erythrocytes, SYBR Green DNA, 72 h; series mostly up to 28.7 µM
Outline: as §1

AA1029 = assay: as above; conditions: P. falciparum in erythrocytes, SYBR Green DNA, 72 h; series mostly up to 28.7 µM
Outline: as §1

AS120 = assay: as above; conditions: P. falciparum in erythrocytes, SYBR Green DNA, 72 h; series mostly up to 28.7 µM
Outline: as §1

ATS189 = assay: as above; conditions: P. falciparum in erythrocytes, SYBR Green DNA, 72 h; series mostly up to 28.7 µM
Outline: as §1

ATS95 = assay: as above; conditions: P. falciparum in erythrocytes, SYBR Green DNA, 72 h; series mostly up to 28.7 µM
Outline: as §1

C2A = assay: as above; conditions: P. falciparum in erythrocytes, SYBR Green DNA, 72 h; series mostly up to 28.7 µM
Outline: as §1

CP185 = assay: as above; conditions: P. falciparum in erythrocytes, SYBR Green DNA, 72 h; series mostly up to 28.7 µM
Outline: as §1

CP191 = assay: as above; conditions: P. falciparum in erythrocytes, SYBR Green DNA, 72 h; series mostly up to 28.7 µM
Outline: as §1

CP192 = assay: as above; conditions: P. falciparum in erythrocytes, SYBR Green DNA, 72 h; series mostly up to 28.7 µM
Outline: as §1

CP194 = assay: as above; conditions: P. falciparum in erythrocytes, SYBR Green DNA, 72 h; series mostly up to 28.7 µM
Outline: as §1

CP201 = assay: as above; conditions: P. falciparum in erythrocytes, SYBR Green DNA, 72 h; series mostly up to 28.7 µM
Outline: as §1

CP211 = assay: as above; conditions: P. falciparum in erythrocytes, SYBR Green DNA, 72 h; series mostly up to 28.7 µM
Outline: as §1

CP215 = assay: as above; conditions: P. falciparum in erythrocytes, SYBR Green DNA, 72 h; series mostly up to 28.7 µM
Outline: as §1

CP203 = assay: as above; conditions: P. falciparum in erythrocytes, SYBR Green DNA, 72 h; series mostly up to 28.7 µM
Outline: as §1

O=C(O)c1ccccc1OP(=O)(O)O
inactive: activity, negative = inhibition ([1]; parasite line A) 4.92% | activity, negative = inhibition ([1]; parasite line B) 6.75% | Potency (3D7) | Potency (7G8) | Potency (AA1029) | Potency (AS120) | Potency (ATS189) | Potency (ATS95) | Potency (C2A) | Potency (CP185) | outcome (CP191) | outcome (CP192) | outcome (CP194) | outcome (CP201) | outcome (CP211) | Potency (CP215)

O=C(NCN1CCOCC1)c1cnccn1
inactive: activity, negative = inhibition ([1]; parasite line A) -8.14% | activity, negative = inhibition ([1]; parasite line B) 11.7% | Potency (3D7) | Potency (7G8) | Potency (AA1029) | Potency (AS120) | Potency (ATS189) | Potency (ATS95) | Potency (C2A) | Potency (CP185) | outcome (CP191) | outcome (CP192) | outcome (CP194) | outcome (CP201) | outcome (CP211) | Potency (CP215)

Cc1cc(=O)[nH]c(=S)[nH]1
inactive: activity, negative = inhibition ([1]; parasite line A) 10.7% | activity, negative = inhibition ([1]; parasite line B) 5.6% | Potency (3D7) | Potency (7G8) | Potency (AA1029) | Potency (AS120) | Potency (ATS189) | Potency (ATS95) | Potency (C2A) | Potency (CP185) | outcome (CP191) | outcome (CP192) | outcome (CP194) | outcome (CP201) | outcome (CP211) | Potency (CP215)

Cc1cc(C)nc(NS(=O)(=O)c2ccc(N)cc2)n1
inactive: activity, negative = inhibition ([1]; parasite line A) 7.93% | activity, negative = inhibition ([1]; parasite line B) 10.9% | Potency (3D7) | Potency (7G8) | Potency (AA1029) | Potency (AS120) | Potency (ATS189) | Potency (ATS95) | Potency (C2A) | Potency (CP185) | outcome (CP191) | outcome (CP192) | outcome (CP194) | outcome (CP201) | outcome (CP211) | Potency (CP215)

O=C(O)c1cc(=O)c2ccccc2o1
inactive: activity, negative = inhibition ([1]; parasite line A) -22.1% | activity, negative = inhibition ([1]; parasite line B) 5.99% | Potency (3D7) | Potency (7G8) | Potency (AA1029) | Potency (AS120) | Potency (ATS189) | Potency (ATS95) | Potency (C2A) | Potency (CP185) | outcome (CP191) | outcome (CP192) | outcome (CP194) | outcome (CP201) | outcome (CP211) | Potency (CP215)

CC[N+](C)(CC)CCOC(=O)C1c2ccccc2Oc2ccccc21
inactive: activity, negative = inhibition ([1]; parasite line A) -12.5% | activity, negative = inhibition ([1]; parasite line B) -20.9% | Potency (3D7) | Potency (7G8) | Potency (AA1029) | Potency (AS120) | Potency (ATS189) | Potency (ATS95) | Potency (C2A) | Potency (CP185) | outcome (CP192) | outcome (CP194) | outcome (CP201) | outcome (CP211) | Potency (CP215)

O=C1C(c2[nH]c3ccccc3c2O)=Nc2ccccc21
inactive: Potency (AA1029) | Potency (ATS95) | Potency (CP185) | outcome (CP192) | outcome (CP194) | outcome (CP201)

CC(C)=CCC/C(C)=C/CO
inactive: activity, negative = inhibition ([1]; parasite line A) -3.97% | Potency (3D7) | Potency (7G8) | Potency (AA1029) | Potency (AS120) | Potency (ATS189) | Potency (ATS95) | Potency (C2A) | Potency (CP185) | outcome (CP191) | outcome (CP192) | outcome (CP194) | outcome (CP201) | Potency (CP203) | outcome (CP211) | Potency (CP215)

CCCCCCCC(=O)OCC(COC(=O)CCCCCCC)OC(=O)CCCCCCC
inactive: activity, negative = inhibition ([1]; parasite line A) 4.54% | Potency (3D7) | Potency (7G8) | Potency (AA1029) | Potency (AS120) | Potency (ATS189) | Potency (ATS95) | Potency (C2A) | Potency (CP185) | outcome (CP191) | outcome (CP192) | outcome (CP194) | outcome (CP201) | Potency (CP203) | outcome (CP211) | Potency (CP215)

CC(=O)Oc1cccc(O)c1
inactive: activity, negative = inhibition ([1]; parasite line A) 4.48% | activity, negative = inhibition ([1]; parasite line B) 12.6% | Potency (3D7) | Potency (AA1029) | Potency (AS120) | Potency (ATS189) | Potency (ATS95) | Potency (C2A) | Potency (CP185) | outcome (CP191) | outcome (CP192) | outcome (CP194) | outcome (CP201) | outcome (CP211) | Potency (CP215)

Nc1ncnc(Nc2ccccc2)n1
inactive: activity, negative = inhibition ([1]; parasite line A) -28.4% | Potency (3D7) | Potency (7G8) | Potency (AA1029) | Potency (AS120) | Potency (ATS189) | Potency (ATS95) | Potency (C2A) | Potency (CP185) | outcome (CP192) | outcome (CP194) | outcome (CP201) | Potency (CP203) | outcome (CP211) | Potency (CP215)

Cc1cc(-n2nc3ccc(Cl)cc3n2)c(O)c(C(C)(C)C)c1
inactive: Potency (3D7) | Potency (7G8) | outcome (CP192) | outcome (CP194) | outcome (CP201) | outcome (CP211) | Potency (CP215)

O=C(c1ccccc1)C(O)c1ccccc1 (stereo not drawn)
inactive: activity, negative = inhibition ([1]; parasite line B) -14.9% | Potency (3D7) | Potency (7G8) | Potency (AA1029) | Potency (AS120) | Potency (ATS189) | Potency (ATS95) | Potency (C2A) | Potency (CP185) | outcome (CP191) | outcome (CP192) | outcome (CP194) | outcome (CP201) | Potency (CP203) | outcome (CP211) | Potency (CP215)

CN(C/C=C/C#CC(C)(C)C)Cc1cccc2ccccc12
inactive: activity, negative = inhibition ([1]; parasite line A) -1.32% | activity, negative = inhibition ([1]; parasite line B) -6.19% | Potency (3D7) | Potency (AA1029) | Potency (AS120) | Potency (ATS189) | Potency (ATS95) | Potency (C2A) | Potency (CP185) | outcome (CP191) | outcome (CP192) | outcome (CP194) | outcome (CP201) | Potency (CP203) | outcome (CP211) | Potency (CP215)

O=C1c2ccccc2S(=O)(=O)N1CCCCN1CCN(c2ncccn2)CC1
inactive: activity, negative = inhibition ([1]; parasite line A) -16.2% | activity, negative = inhibition ([1]; parasite line B) 25.9% | Potency (3D7) | Potency (AA1029) | Potency (AS120) | Potency (ATS189) | Potency (ATS95) | Potency (C2A) | Potency (CP185) | outcome (CP191) | outcome (CP192) | outcome (CP194) | outcome (CP201) | Potency (CP203) | outcome (CP211) | Potency (CP215)
